# PubChem BioAssay (NCI)
# The panel holds about 83,000 compounds, 20% with a hit somewhere; the sample as a whole holds those more often.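 Assay: single dose, 48 h. Readout: percent growth (0 = no net growth; negative = cell death). Active: <10.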 The source made the active and inactive calls.
# Test system: CCRF-CEM leukemia
# Assay: NCI-60 one-dose screen, 48 h (100 = growth as untreated, 0 = no growth, -100 = all killed)
# Details: 10 µM
# Method: Growth inhibition of the CCRF-CEM human tumor cell line is measured as a screen for anti-cancer activity. Cells are grown in 96 well plates and exposed to the test compound for 48 hours. Compounds are tested at a single concentration, which is 10^-5 M for most compounds. The reported endpoint is percent growth (GI% or GIPRCNT), where numbers from 0 - 100% represent growth inhibition, and numbers from -100% - 0 represent cell death. For example, a value of 40 represents 60% growth inhibition. A value of 0 means no net growth occurred over the course of the experiment. A value of -40 indicates 40% of cells at the beginning of the experiment died by the end of the experiment. A value of -100 means all cells are dead at the end of the experiment.
# NCI-60 Human Tumor Cell Lines Screen was performed using the standard one-dose NCI protocol, which is described in more detail at https://dtp.cancer.gov/discovery_development/nci-60/default.htm.
# Compounds with GIPRCNT values below 10 were considered active. Activity score was based on GIPRCNT using the following formula: […]
# Score is 0 for GIPRCNT values of 100 or above, 50 for GIPRCNT values of 0, and 100 for GIPRCNT values of -100.
row,SMILES,growth
1,COc1ccc(-c2cc(C(=O)N=Nc3c(O)[nH]c4ccc(F)cc34)c3ccccc3n2)cc1,44.2% (inactive)
2,COc1ccc(NC(=O)Nc2ccc(OCC(=O)N=Nc3c(O)[nH]c4ccc([N+](=O)[O-])cc34)cc2)cc1,93.7% (inactive)
3,COC1=C[C@]23CCC(=O)N2CCc2cc4c(cc2[C@@H]3[C@@H]1OC(=O)CCCC(C)C)OCO4,59.7% (inactive)
4,O=C(Cc1ccc2c(c1)CN(C1CCC(=O)NC1=O)C2=O)NCCc1ccccc1 (stereo not given),10.6% (inactive)
5,COc1cccc(-c2ccc(/C=N/NC(=O)c3[nH]c4ccc(Br)cc4c3-c3ccccc3)o2)c1,-5.45% (active)
6,CC(=O)Nc1ccc(-c2cn(-c3cccc(C(=O)Nc4ccc(F)c(C(F)(F)F)c4)c3)nn2)cn1,53.9% (inactive)
7,COc1ccc(-c2c(N)c(=O)n(C)c3ccccc23)cc1,54.6% (inactive)
8,COc1ccc(CN2[C@@H](C(=O)NCc3ccc(C(=O)NO)cc3)Cc3c([nH]c4ccccc34)[C@@H]2C)cc1,15.8% (inactive)
9,C#CCNC(=O)[C@]12CCC(C)(C)C[C@H]1C1=CC[C@@H]3[C@@](C)(CCC#N)[C@H](C(=C)C)CC[C@@]3(C)[C@]1(C)CC2,26.2% (inactive)
10,CC1=N/C(=C\c2ccc(N(C)C)cc2)C(=O)N1CCc1ccc(S(N)(=O)=O)cc1,88.4% (inactive)
11,Cc1cc(=O)oc2cc(OCCCCOc3ccc(/C=C/C(=O)Nc4ccc(F)c(Cl)c4)cc3)ccc12,92.7% (inactive)
12,COc1cc(/C=C/C(=O)c2ccc(C(F)(F)F)cc2)ccc1Oc1nc(Nc2ccc(F)cc2)nc(N(C)C)n1,64.8% (inactive)
13,Cc1ccc(/C=C/C(=O)c2ccc(NC(=O)CSc3nnc(-c4c[nH]c5ccccc45)n3-c3ccccc3)cc2)c(C)c1,83.1% (inactive)
14,CC(C)c1ccc(C(=O)Nc2sc3c(c2C(N)=O)CCC(=O)C3=O)cc1,86.4% (inactive)
15,O=C(/C=C/Nc1ccc(F)cc1F)c1ccc2c(c1)Nc1ccccc1S2,73.8% (inactive)
16,O=C1CCC(N2Cc3cc(CC(=O)Nc4ccc(N5CCCCC5)cc4)ccc3C2=O)C(=O)N1 (stereo not given),16.9% (inactive)
17,CC(=C(c1ccc(OCCN2CCCCCC2)cc1)c1ccc(OCCN2CCCCCC2)cc1)c1ccc(Cl)cc1,-61.5% (active)
18,N#Cc1c(-c2ccc(F)cc2)nc(SCc2ccc(F)cc2)nc1N1CCOCC1,87.1% (inactive)
19,Cc1cc(=O)oc2cc(OCCCCOc3ccc(/C=C/C(=O)Nc4cccc(Cl)c4)cc3)ccc12,83.4% (inactive)
20,COC[C@@H](CC(C)C)N=C1N/C(=C\c2ccc3ncsc3c2)C(=O)N1C,7.03% (active)

row,SMILES,growth
1,CN1C(=O)N(C)C2SC(N/N=C/c3ccccc3F)=NC21 (stereo not given),67.3% (inactive)
2,O=C(NCCCCCCCCCC[P+](c1ccccc1)(c1ccccc1)c1ccccc1)c1ccc(-n2nc(-c3ccccc3O)nc2-c2ccccc2O)cc1,4.27% (active)
3,O=C(Nc1ccc(I)cc1F)c1cc(-c2ccc(F)cc2F)ccc1O,7.55% (active)
4,COc1ccccc1[C@H]1C(C(=O)c2ccc(Cl)cc2)C2(N[C@@H]1c1ccccc1)C(=O)Nc1ccccc12 (stereo not given in full),4.07% (active)
5,O=c1oc2ccccc2cc1-c1csc(N=Nc2c(O)[nH]c3ccc(Br)cc23)n1,99.8% (inactive)
6,CNCc1cccc2c1OCCCCCC[C@@](C)(O)CC1(CC1)S(=O)(=O)c1ccc(cc1)-c1cnc(N)c(n1)C(=O)N2,-6.39% (active)
7,O/N=C(\CSc1nnc(-c2c[nH]c3ccccc23)n1-c1ccccc1)c1ccc(Cl)cc1,-5.19% (active)
8,C/C(=C\CSc1ccccc1C(=O)O)CCCC(C)CCCC(C)CCCC(C)C (stereo not given),29.8% (inactive)
9,O=c1[nH]c2ccccc2cc1CSc1ccc(Nc2nccc(-c3ccc(C(F)(F)F)cc3)n2)cc1,75% (inactive)
10,COc1ccc(/C=N/N=C(\C)c2ccc3c(c2)Nc2ccccc2S3)cc1O,33.9% (inactive)
11,Cc1ccc(/C=C(\C#N)n2nnc3c(F)cccc32)cc1,10.1% (inactive)
12,CC(C)(C)c1ccc(NCc2cn(-c3ccc(C(=O)O)cc3)nc2-c2ccc(C#N)cc2)cc1,16.3% (inactive)
13,CN(C(=O)c1ccc(C(C)(C)C)cc1)c1sc2c(c1C#N)CCC(=O)C2,8.93% (active)
14,COc1ccc(C2NC(=S)NC(C)=C2C(=O)OC(C)C)cc1OC (stereo not given),95.9% (inactive)
15,CC1=C2C(=C[C@@](C)(COCOCCCl)[C@@H]2O)C(=O)[C@](C)(O)C12CC2,3.19% (active)
16,COc1ccc2[nH]c(O)c(N=NC(=O)COc3ccc(NC(=O)Nc4ccc(Cl)cc4)cc3)c2c1,8.83% (active)
17,O/N=C(\CSc1nnc(-c2c[nH]c3ccccc23)n1-c1ccccc1)c1ccc(Br)cc1,-6.14% (active)
18,CCC(C)S(=O)(=O)c1oc(-c2ccc(C)cc2)nc1S(=O)(=O)c1ccccc1 (stereo not given),-46% (active)
19,COc1cc(C2CC(c3ccc(C)cc3)=Nc3c(N)nc(N)nc3N2)ccc1Oc1nc(Nc2ccc(F)cc2)nc(N(C)C)n1 (stereo not given),47.1% (inactive)
20,COc1cc(OC(F)(F)F)ccc1C(=O)Nc1sc2c(c1C#N)CCC(=O)C2,18.3% (inactive)
